# Measurements from PubChem BioAssay (NCATS).
# Records with an inconclusive call do not appear. A number with no mark means an inactive call. Active and inactive are the calls of the source. Calls come from the whole dose curve; as a rule, active = well fitted inhibition curve with a large enough effect; inconclusive = small, poorly fitted or top-dose-only effect; inactive = flat fitted curve, though single readings scatter.
# Tested on: CRL-7250
# Assay: Cytotoxic Profiling of Annotated Libraries Using Quantitative High-Throughput Screening (AID 1296008); note: nearly all actives have a fitted effect of over 60% in size
# Settings: Five cell lines viability, CellTiter-Glo ATP luminescence, 48-72 h; max response: stronger effect = lower value
# Method in brief: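 Cytotoxicity was measured as CellTiter-Glo ATP luminescence, read after 10 min at room temperature. Compound treatment of the cells lasted 48 or 72 hr at 37 degrees Celsius in a qHTS format.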
# % is set by controls: 0 for no effect and ±100 for the full control effect; potency is the fitted concentration of half-maximal effect.
smiles,measurement,value
Cc1c(C)c2c(c(C)c1OC(=O)CCC(=O)OCCO)CC[C@@](C)(CCC[C@H](C)CCC[C@H](C)CCCC(C)C)O2,max response,-109%
COC(=O)/C=C(/C)N,max response,-6.42%
O=C(O)CCC(=O)OC[C@@H](NC(=O)C(Cl)Cl)[C@H](O)c1ccc([N+](=O)[O-])cc1,max response,-4.73%
CCOC(=O)C(O)c1ccccc1 (stereo not drawn),outcome,inactive
C[C@H]1NCc2cc(-c3ccc4c(=O)c(C(=O)O)cn(C5CC5)c4c3OC(F)F)ccc21,max response,-16.7%
CN(CC1(C)CCCO1)S(=O)(=O)c1ccc(Cl)c(S(N)(=O)=O)c1 (stereo not drawn),max response,1.85%
Nc1c(I)cc(I)c(C(=O)N(CCC(=O)O)c2ccccc2)c1I,max response,1.19%
Clc1ccc2c(c1)Nc1ccccc1S2,max response,-4.08%
C[N+]1(C)CCC(OC(=O)C(O)(c2ccccc2)C2CCCC2)C1 (stereo not drawn),max response,2.29%
CCCC(CCC)(C(=O)OCC)C(=O)OCC,max response,-5.21%
C[C@@H]1C[C@H]2[C@@H]3CCC4=CC(=O)C=C[C@]4(C)[C@@]3(F)[C@@H](O)C[C@]2(C)[C@@]1(O)C(=O)COC(=O)c1ccncc1,max response,-11%
CCC(C(=O)NC(=O)NC(C)=O)c1ccccc1 (stereo not drawn),max response,2.16%
CNC(=O)c1c(I)c(NC(C)=O)c(I)c(C(=O)O)c1I,max response,-1.99%
CSCC[C@H](NC(=O)[C@H](Cc1c[nH]c2ccccc12)NC(=O)CCNC(=O)OC(C)(C)C)C(=O)N[C@@H](CC(=O)O)C(=O)N[C@@H](Cc1ccccc1)C(N)=O,max response,0.728%
CC[C@@]1(O)C(=O)OCc2c1cc1n(c2=O)Cc2c-1nc1ccccc1c2/C=N/OC(C)(C)C,Potency,1190 nM (active)
Oc1ccccc1,max response,-1.94%
O=c1[nH]c2ccccc2c(=O)n1CCCl,max response,-4.5%
CCOC(=O)OCC/C(SC(=O)OCC)=C(\C)N(C=O)Cc1cnc(C)nc1N,max response,-3.12%
COC(=O)/C=C\C(=O)OC,max response,-5.33%
Cc1cccc(C)c1NC(=O)c1ccc(N)cc1,max response,-0.144%
CCOc1ccccc1OCC1CNCCO1 (stereo not drawn),max response,-6.41%
COC(=O)C1=C(C)NC(C)=C(C(=O)OCCc2ccc(N3CCN(C(c4ccccc4)c4ccccc4)CC3)cc2)C1c1cccc([N+](=O)[O-])c1 (stereo not drawn),max response,-8.49%
CCCOc1ccc2c(c1)CC[C@@H]1[C@@H]2CC[C@]2(C)C(OC)CC[C@@H]12 (stereo partly drawn),max response,-5.35%
Cc1cccc(C)c1NC(=O)c1cc(S(N)(=O)=O)c(Cl)cc1O,outcome,inactive
O=C(Nc1ccc(S(=O)(=O)N2CCOCC2)cc1)c1cc(Cl)ccc1NS(=O)(=O)c1ccc(Cl)s1,max response,-9.47%
CC1c2ccccc2CN1NC(=O)c1ccc(Cl)c(S(N)(=O)=O)c1 (stereo not drawn),max response,-8.72%
CO[C@@H]1[C@@H](OC)[C@H](C)[C@@](O)(CC(=O)O)O[C@H]1[C@H](C)[C@H]1O[C@@]2(CC[C@@](C)([C@H]3CC[C@@](C)([C@@H]4O[C@@H]([C@H]5O[C@](C)(O)[C@H](C)C[C@@H]5C)C[C@@H]4OC4C[C@H](OC)[C@@H](OC)[C@H](C)O4)O3)O2)C[C@H](O)[C@H]1C (stereo partly drawn),Potency,944 nM (active)
C[C@@H](O[C@H]1OCCN(Cc2n[nH]c(=O)[nH]2)[C@H]1c1ccc(F)cc1)c1cc(C(F)(F)F)cc(C(F)(F)F)c1,max response,4.27%
CCOc1ncc(F)c(=O)[nH]1,outcome,inactive
CNC[C@H](O)[C@@H](O)[C@H](O)[C@H](O)CO,max response,-2.73%
Cc1ccc(Cl)c(OCC(O)CNC(C)(C)C)c1 (stereo not drawn),outcome,inactive
CCCCCCn1c(=O)c2c(ncn2C)n(C)c1=O,outcome,inactive
COc1cc(C(=O)OC(COCCC(C)C)CN2CCOCC2)cc(OC)c1OC (stereo not drawn),max response,-2.39%
Nc1ccc(C(=O)OCC(O)CO)cc1 (stereo not drawn),max response,-0.994%
CC(=O)N(CC(=O)N(C)C)c1ccccc1,max response,-29.6%
Cc1onc(-c2c(Cl)cccc2Cl)c1C(=O)Cl,outcome,inactive
O=C(C1CCCCC1)N1CC(=O)N2CCCc3ccccc3C2C1 (stereo not drawn),outcome,inactive
COc1cc(C(=O)NC2CCCNC2)cc(OC)c1OC (stereo not drawn),max response,1.65%
O=C(O)C1CCC1,outcome,inactive
Cc1onc(-c2ccccc2)c1C(=O)Cl,max response,-2.71%
O=C(O)CCCC[C@@H]1SC[C@@H]2NC(=O)N[C@@H]21,outcome,inactive
CC1(C)OC(=O)Nc2ccc(Br)cc21,outcome,inactive
CC1(C)O[C@@H]2C[C@H]3[C@@H]4CCC5=CC(=O)C=C[C@]5(C)[C@@]4(F)[C@@H](O)C[C@]3(C)[C@]2(C(=O)CO)O1,max response,-0.473%
CN1N=C(C(N)=O)CCC1=O,outcome,inactive
COCCc1ccc(OCC2CO2)cc1 (stereo not drawn),max response,1.12%
COc1ccc2c(c1)CCCC2=O,max response,-5.59%
Nc1nnnn1-c1ccccc1,max response,-0.0528%
C[C@]12CCC(=O)C=C1CC[C@@H]1[C@@H]2[C@@H](O)C[C@@]2(C)[C@H]1CC[C@]2(O)C(=O)COC(=O)CCC(=O)O,max response,-0.174%
O=C(O)/C=C(\CC(=O)O)C(=O)O,max response,4.3%
Nc1c[n+](N2CCOCC2)no1,outcome,inactive
CN(C)CCOC1=Cc2ccccc2Sc2ccc(Cl)cc21,max response,-2.09%
Cn1c(=O)c2c(ncn2CC(=O)O)n(C)c1=O,max response,-0.788%
Cc1cc2nc3ccc(=[N+](C)C)cc-3sc2cc1N,Potency,9440 nM (active)
CCCCOC(=O)CCCCCCCCC(=O)OCCCC,max response,0.0544%
Cc1cccc(N(C)C(=S)Oc2ccc3c(c2)C2CCC3C2)c1 (stereo not drawn),Potency,29900 nM (active)
CCOC(=O)C(=O)CCc1ccccc1,max response,-13.2%
C/C(=N/NC(=O)c1ccncc1)C(=O)O,max response,0.746%
CC(=O)c1cc2ccccc2s1,max response,-0.976%
Cc1cc(O)c(C)c(C)c1O,outcome,inactive
OC(CCCN1CCCCC1)(c1ccccc1)c1ccccc1,max response,-11.1%
CC(C)=CCNc1ncnc2c1ncn2[C@@H]1O[C@H](CO)[C@@H](O)[C@H]1O,Potency,1500 nM (active)
CCCN(CCC)C(=O)C(CCC(=O)OCCCN1CCN(CCOC(=O)Cc2c(C)n(C(=O)c3ccc(Cl)cc3)c3ccc(OC)cc23)CC1)NC(=O)c1ccccc1 (stereo not drawn),max response,-6.96%
Cc1ccc2ccc(Cl)cc2n1,outcome,inactive
CCOC(=O)[C@H](CCc1ccccc1)N[C@@H](C)C(=O)N(CC(=O)O)C1Cc2ccccc2C1,max response,0.8%
CC(C)C(=O)OCc1cccc(OC(=O)[C@@H]2N3C(=O)[C@@H](NC(=O)Cc4ccccc4)[C@H]3SC2(C)C)c1,outcome,inactive
O=C(CCOCCOCCOCCOCCC(=O)Nc1c(I)cc(I)c(C(=O)O)c1I)Nc1c(I)cc(I)c(C(=O)O)c1I,max response,-8.36%
CCOC(=O)Oc1ccc(CCNC(=O)[C@H](CCSC)NC(C)=O)cc1OC(=O)OCC,outcome,inactive
CCOC(=O)c1ccc(O)c(O)c1,max response,2.32%
N#CC1(c2ccc(F)cc2)CCC(=O)CC1,max response,-2.26%
O=[N+]([O-])c1ccc(-c2nc(-c3ccc(F)cc3)c(-c3ccncc3)[nH]2)cc1,outcome,inactive
CCCCCCOC(=O)NC(=N)c1ccc(NCc2nc3cc(C(=O)N(CCC(=O)OCC)c4ccccn4)ccc3n2C)cc1,max response,2.91%
CCCc1ccc(OCC(=O)N2CCN(C(=O)COc3ccc(CCC)cc3OC)CC2)c(OC)c1,max response,-1.28%
Nc1c(NC/C=C\COc2cc(CN3CCCCC3)ccn2)c(=O)c1=O,max response,-21.7%
